Only some compounds are listed: those with a hit (about 12% of all), similar ones and a draw of the others.
HCV inhibitor: HCV inhibition; Huh7.5.1 HCVcc-Cre infection, luciferase reporter, 44 h; Potency, µM (doses to about 41.8 µM), most hits filed as inhibitors; 340,000 compounds, 3.4% hits
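1,000 cells/well; 4 h culture; + compound; + HCVcc-Cre (~0.5 moi); 44 h; luciferase substrate, RT 15 min; read 15 sec.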
SARS PLP yeast: inhibitors of SARS-CoV papain-like protease in yeast; S. cerevisiae expressing SARS-CoV PLpro, growth rescue; Potency, µM (highest dose often 32.9 µM), usual class: activators; 330,000 compounds, 0.19% hits; calls by dose curve; further: nearly all actives have a fitted effect of over 55% in size
AMA1 RON2 block: inhibitors of Plasmodium falciparum AMA1-RON2 interaction | AlphaScreen AMA1-biotinylated RON2 peptide binding | Potency, µM (series often up to 58.2 µM), actives largely listed as inhibitors | 360,000 compounds, 0.2% hits; further: nearly all actives have a fitted effect of over 45% in size
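AMA1 (3D7) with his tag at 25 nM final met compounds first, then biotinylated RON2 peptide at 25 nM; detection used donor plus acceptor beads, 10 µg/mL apiece, read by AlphaScreen after 30 min at room temperature.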
Pf growth 48h: P. falciparum growth inhibition at 48 hours (one generation) | P. falciparum luciferase growth in erythrocytes, 48 h | 310,000 compounds, 5.9% hits | Potency, µM (top dose mostly 28.7 µM), most hits filed as inhibitors | AID 504832
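A one-generation exposure of luciferase-tagged malaria parasites in RPMI 1640/Albumax erythrocyte culture, 37 C and 5% CO2. Inhibition is inferred from decreased luminescence after adding detection reagent.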
NS1 function inh: influenza NS1 inhibition; Potency, µM (titrated, usually from 46.1 µM); 270,000 compounds, 0.4% hits; AID 2326; calls by dose curve; further: actives are rising curves; nearly all actives have a fitted effect of over 50% in size
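Compounds were scored for reversing the slow growth caused by influenza A NS1 in S. cerevisiae, measured by optical density at 600 nm. Assay medium contained 2% galactose at pH 6.0; NS1-free yeast of the same strain were the positive control.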
Pf growth 96h: P. falciparum growth inhibition at 96 hour, primary screen for plastid delayed-death inhibitors; 320,000 compounds, 6.9% hits; Potency, µM (top dose mostly 28.7 µM), usual class: inhibitors; P. falciparum luciferase reporter growth, 96 h
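Luminescence readout: decreased luciferase signal marks inhibited growth of reporter-expressing P. falciparum in infected red cells (2% hematocrit, 0.05% parasitemia final), exposed to compound two generations (96 h, 37 C, 5% CO2).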
Of the large screens only hits and unclear results are named; the others gave an inactive call. Unless noted, the call rests on the fitted dose curve; in most records, active means well fitted curve in the direction sought with a large enough effect; inconclusive means small, poorly fitted or top-dose-only effect, or another doubt; inactive means no such curve, though single readings can be large; an effect the other way counts as inactive or inconclusive.

CCn1c2ccccc2c2nc3cc(S(=O)(=O)N4CCOCC4)ccc3nc21	HCV inhibitor 10µM (no result: Pf growth 48h)
Cc1ccc(-c2ccc(/C=N\NC(=O)C3C(=O)NCC3c3ccccc3)o2)cc1Cl (stereo unspecified)	HCV inhibitor 8.91µM, NS1 function inh inconclusive, Pf growth 96h inconclusive (no result: Pf growth 48h)
CC1CCCCC1NC(=O)Cn1c(=O)oc2cc(S(=O)(=O)N3CCCC3)ccc21 (stereo unspecified)	Pf growth 96h 10.4µM
O=C1C2=C(C(=O)c3ccccc31)C1O[C@](CCCCN3C(=O)c4ccccc4C3=O)(Cc3c1ccc1ccccc31)O2	Pf growth 48h inconclusive (no result: HCV inhibitor, AMA1 RON2 block)
COc1ccc(-n2nc(C(=O)NCC(=O)NCc3ccc(F)cc3)c3ccccc3c2=O)cc1	Pf growth 48h inconclusive, Pf growth 96h 6.6µM
O=C(Nc1ccccn1)c1cccs1	none (no result: SARS PLP yeast)
O=C1NCCCN1C1OC(CO)C(O)C1O (stereo unspecified)	none (no result: HCV inhibitor, SARS PLP yeast, Pf growth 48h, NS1 function inh, Pf growth 96h)
O[C@@H](c1cc(-c2ccc(Cl)cc2)nc2ccccc12)C1CCCCN1 (stereo partly specified)	none (no result: HCV inhibitor, SARS PLP yeast, AMA1 RON2 block, Pf growth 48h, Pf growth 96h)
COc1ccc(-c2cc(C(=O)N3CCN(C(c4ccccc4)c4ccccc4)CC3)no2)cc1	HCV inhibitor 10µM, Pf growth 48h inconclusive, NS1 function inh inconclusive, Pf growth 96h 12µM
COc1ccc(S(=O)(=O)CCC(=O)N2c3ccccc3CC2C)cc1 (stereo unspecified)	none
CCc1cccc(OCC(=O)Nc2ccc(C)c(S(=O)(=O)N3CCCCCC3)c2)c1	HCV inhibitor 8.9µM, Pf growth 48h inconclusive, Pf growth 96h inconclusive (no result: NS1 function inh)
COC(=O)Cn1c(=O)c2c(nc3n2CCCN3Cc2ccccc2)n(C)c1=O	Pf growth 96h inconclusive
COc1ccccc1CN1CCC(CNS(=O)(=O)c2cc(-c3onc(C)c3C)ccc2OC)CC1	HCV inhibitor 10µM, Pf growth 48h 11.7µM, Pf growth 96h inconclusive
O=C(Nc1ccccc1NS(=O)(=O)c1ccc(F)cc1)C1CCC1	Pf growth 48h inconclusive
O=C(Nc1ccc(NC(=O)C2CC2)cc1)c1cccs1	Pf growth 96h 10µM
Cc1cc(C(=O)OCC(=O)c2c(N)n(C)c(=O)n(C)c2=O)c(C)n1-c1ccccc1	Pf growth 48h inconclusive, NS1 function inh inconclusive (no result: Pf growth 96h)
CCOc1cc(CNc2ccc3c(c2)OCCO3)cc(Br)c1OCC(N)=O	Pf growth 48h inconclusive, Pf growth 96h inconclusive
CC(C(=O)NCc1ccc(F)cc1)n1ccc2cc(S(=O)(=O)N3CCCC3)ccc21 (stereo unspecified)	HCV inhibitor 11.2µM, Pf growth 48h inconclusive, Pf growth 96h inconclusive
CCOC(=O)c1sc(NC(=O)OC)c(C(=O)OC)c1C	HCV inhibitor inconclusive (no result: NS1 function inh)
CCC1Sc2ccc(S(=O)(=O)Nc3ccc(OC)c(OC)c3)cc2NC1=O (stereo unspecified)	HCV inhibitor 10µM
COc1ccc(OC)c(C2=NS(=O)(=O)N(C)C(C(=O)Nc3ccc(F)cc3F)=C2)c1	HCV inhibitor 14.1µM, Pf growth 48h inconclusive, Pf growth 96h inconclusive
CC1CC(C)CN(S(=O)(=O)c2ccc3c(c2)CC(C)N3C(=O)C2CCC2)C1 (stereo unspecified)	HCV inhibitor inconclusive, Pf growth 48h 10.4µM, Pf growth 96h inconclusive
COc1cccc(Nc2nc(N)c([N+](=O)[O-])c(NCc3ccccc3)n2)c1	HCV inhibitor inconclusive, Pf growth 48h 4.65µM, Pf growth 96h 11.7µM
O=C(Nc1ccc(Cl)c(Cl)c1)C1CC1	Pf growth 96h inconclusive (no result: HCV inhibitor, SARS PLP yeast, AMA1 RON2 block, NS1 function inh)
CCOc1cc(N2CCOCC2)c(OCC)cc1NC(=O)c1ccc(=O)n(Cc2ccccc2)n1	Pf growth 96h inconclusive (no result: HCV inhibitor, AMA1 RON2 block)
COc1cccc(/C=C/C(=O)c2ccc(NS(=O)(=O)c3ccc(C)cc3)cc2)c1	HCV inhibitor inconclusive, Pf growth 96h inconclusive
Cc1ccc(S(=O)(=O)c2c(N)n(Cc3ccco3)c3nc4ccccc4nc23)cc1	HCV inhibitor inconclusive, Pf growth 48h inconclusive, Pf growth 96h 10.4µM
CCc1c(C2(O)CCCCC2)[nH]c2ccc(C(F)(F)F)cc12	HCV inhibitor inconclusive
CN1CCN(C(=O)/C=C/c2ccc([N+](=O)[O-])o2)CC1	HCV inhibitor inconclusive, Pf growth 48h 12µM, Pf growth 96h inconclusive
O=C(Nc1ccccc1)N(Cc1ccccc1)CC(O)C(F)(F)F (stereo unspecified)	none
CC1(C)C2CC=C(/C=N/NC(=S)Nc3cccnc3)C1C2 (stereo unspecified)	Pf growth 48h inconclusive, Pf growth 96h inconclusive (no result: NS1 function inh)
Cc1ccc(CN2CCN(C3CCC3)CC2CCO)cc1 (stereo unspecified)	Pf growth 96h inconclusive
Cc1cccnc1NC(=O)Nc1cccc(Cl)c1	Pf growth 96h inconclusive
CCCNCC(O)Cn1c2ccccc2n2c(=O)cc(C)c(C#N)c12 (stereo unspecified)	HCV inhibitor inconclusive, Pf growth 48h 3.7µM, NS1 function inh inconclusive, Pf growth 96h 12µM
CCN(CC)S(=O)(=O)c1ccc2oc(Nc3ccc4c(c3)OCCO4)nc2c1	HCV inhibitor 10µM, Pf growth 48h inconclusive (no result: Pf growth 96h)
CC1Cc2cc(S(=O)(=O)N3CCCCC3C)ccc2N1C(=O)C1CCC1 (stereo unspecified)	HCV inhibitor inconclusive, Pf growth 48h inconclusive, Pf growth 96h 10.4µM
CC(C)Cn1c(N)c(C(=O)COC(=O)[C@@H]2CCCN2C(=O)c2cccs2)c(=O)n(C)c1=O	none
